Screens from PubChem.
PAFAH1B2 FP inh = blocks human PAF acetylhydrolase 1b catalytic subunit 2 | inhibition, % at 3.39 µM | P68402 | actives 1.2% (n = 340,000) | recombinant PAFAH1B2, FP-rhodamine activity probe, fluorescence polarization;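 active = inhibition above the mean of all tested compounds plus 3 SD, cut at about 24% in these data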;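 also: 0% = enzyme with DMSO and 100% = wells lacking PAFAH1B2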
Target sequence (P68402 whole entry, looked up): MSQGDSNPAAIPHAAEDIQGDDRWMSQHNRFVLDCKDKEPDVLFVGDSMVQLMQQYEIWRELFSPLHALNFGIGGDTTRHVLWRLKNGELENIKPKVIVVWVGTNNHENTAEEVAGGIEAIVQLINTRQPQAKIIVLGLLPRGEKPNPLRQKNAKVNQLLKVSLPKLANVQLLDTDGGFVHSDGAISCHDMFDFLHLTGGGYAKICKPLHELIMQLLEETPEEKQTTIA
ZTA DNA inh = counter-screen for EBNA-1 inhibitors: inhibitors of Epstein-Barr virus ZTA; P03206; ZTA-DNA binding, fluorescence polarization; inhibition, % at 11 µM; actives 0.15% (n = 320,000); AID 2234; in the data active = inhibition above about 33%
Target sequence (P03206 whole entry, looked up): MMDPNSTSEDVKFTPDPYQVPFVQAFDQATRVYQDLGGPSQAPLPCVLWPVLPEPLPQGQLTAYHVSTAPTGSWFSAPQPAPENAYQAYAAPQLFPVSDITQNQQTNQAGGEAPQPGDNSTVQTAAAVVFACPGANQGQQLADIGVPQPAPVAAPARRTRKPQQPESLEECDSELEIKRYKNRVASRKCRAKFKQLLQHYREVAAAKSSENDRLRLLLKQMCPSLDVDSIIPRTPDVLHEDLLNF
EBNA-1 inhibitor = blocks EBNA-1 binding to DNA | actives 0.34% (n = 300,000) | inhibition, % at 14.8 µM | EBNA-1 DNA binding, fluorescence polarization | AID 1950; in the data active = inhibition above about 28%
PAFAH1B3 FP inh = PAFAH1B3 (human) inhibition. inhibition, % at 3.39 µM. actives 0.28% (n = 340,000). recombinant PAFAH1B3, FP-rhodamine probe, fluorescence polarization. Q15102;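 active = inhibition above the screen-wide average of all tested compounds plus 3 SD, cut at about 25% in these data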;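 also: 0% = enzyme with DMSO only and 100% = wells lacking PAFAH1B3 protein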
PAFAH2 inh = inhibitors of human PAFAH2; AID 492956; inhibition, % at 3.39 µM; recombinant PAFAH2, FP-rhodamine activity probe, fluorescence polarization; Q99487; actives 0.99% (n = 340,000);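 active = inhibition above the mean over all tested compounds plus 3 SD, cut at about 30% in these data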;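 also: inhibitors block probe labeling of enzyme so polarization drops; 0% = enzyme with DMSO and 100% = wells lacking PAFAH2 protein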
pPAFAH inh = pPAFAH (human) enzyme inhibition; Q13093; recombinant pPAFAH, FP-rhodamine probe fluorescence polarization; inhibition, % at 3.39 µM; actives 1.5% (n = 330,000);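 active = inhibition above the mean inhibition across the screen plus 3 SD, cut at about 25% in these data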;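 also: inhibitors block binding of the rhodamine activity-based probe so polarization drops; 0% = enzyme with DMSO and 100% = wells lacking pPAFAH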
Starred values were filed as active, the others as inactive; nt = no result shown; ! = not active in a repeat. Hits are enriched below; roughly 2.9% of the tested compounds scored in any of these assays.

SMILES	PAFAH1B2 FP inh	ZTA DNA inh	EBNA-1 inhibitor	PAFAH1B3 FP inh	PAFAH2 inh	pPAFAH inh
NC(=O)c1nsc(C(=O)N(CC(=O)NCc2ccccc2)c2ccc(F)cc2)c1N	4	-8	-5	4	2	4
COC(=O)c1ccccc1NC(=O)CN1CCC(C(=O)c2ccc3c(c2)OCCO3)CC1	4	15	-8	5	1	33*
COc1c(O)cc2oc(-c3ccc(O)cc3)cc(=O)c2c1O	6	-3	0	4	5	8
COc1ccc(NS(=O)(=O)c2ccc(NC(=O)Cc3cccs3)cc2)cc1	8	-6	-4	6	-7	26*
CCCNC(=O)c1ccc2nc(-c3ccccc3)c(-c3ccccc3)nc2c1	6	12	0	8	-2	0
O=C(O)CCc1ccc(-c2ccccc2)n1Cc1ccco1	13	12	9	0	8	16
O=C(CSc1nnnn1-c1ccc(F)cc1)Nc1ccccc1F	1	nt	nt	2	-3	nt
Cc1cc(C(=O)CCl)c(C)n1-c1c(C)n(C)n(-c2ccccc2)c1=O	0	11	4	2	8	0
Cc1ccc(NS(=O)(=O)c2ccc3c(c2)C(=O)c2ccccc2C3=O)c(C)c1	2	2	-4	12	11	32*
CC1=CC(C)(C)[N+](C)(C)c2ccccc21	0	-4	-11	4	-2	-2
Cc1ccc(NC2CCCN(C(=O)c3cc4ncccn4n3)C2)cc1C (configuration not stated)	1	-3	-8	1	-6	7
C/C(N)=C(/C#N)C(=O)COC(=O)CCSc1ccccc1	27*!	-4	-4	2	12	8
Cc1cccc(CS(=O)(=O)Cc2ccc(C(=O)NCCc3ccccc3)o2)c1	4	-6	-3	8	6	29*
O=[N+]([O-])c1cc(Cl)cc(/C=N/NC(=S)Nc2ccc(S(=O)(=O)N3CCOCC3)cc2)c1O	37*	19	-1	23	42*	52*
CC1=C(C(=O)OCc2ccccc2)C(c2ccccc2)NC(=O)N1CCCCCC(=O)O (configuration not stated)	-8	9	5	0	-5	10
C[C@H](NC(=O)OCc1ccccc1)c1nnc([C@H](Cc2ccccc2)NC(=O)OC(C)(C)C)o1	5	3	15	-2	-2	26*
O=C(Cn1cnc2ccccc2c1=O)Nc1ccc(S(=O)(=O)N2CCCC2)cc1	1	-3	11	2	1	-1
O=C(N/N=C/c1cccnc1)c1ccc(CN2c3cccc4cccc(c34)S2(=O)=O)cc1	-11	-7	-8	-2	-26	-21
NC(=O)c1c(NC(=O)CSc2nnc(-c3ccco3)n2-c2ccccc2)sc2c1CCC2	-3	17	14	-6	11	33*
CCOC(=O)C(=CNc1ccc2c(c1)c1ccccc1n2CC)C(=O)OCC	5	1	-13	4	1	11
O=[N+]([O-])c1ccc(N/N=C\c2cccn2-c2ccccc2)nc1	6	7	-7	0	-2	29*
COc1cccc(C(=S)N2CCOCC2)c1OS(=O)(=O)c1ccc(Cl)cc1	-3	5	-4	11	-2	27*
Cc1ccc(/C=C2\C(=N)N3N=C(CC(=O)N4CCOCC4)SC3=NC2=O)o1	0	19	8	12	11	11
Cc1ccc(N2C(=O)CC(Sc3nc4ccccc4o3)C2=O)cc1Cl (configuration not stated)	30*	-9	-3	3	-3	-3
CN1CCC(n2[nH]c(-c3ccccc3)c(Cc3ccccc3)c2=O)CC1	7	nt	nt	8	-3	nt
SMILES	PAFAH1B2 FP inh	ZTA DNA inh	EBNA-1 inhibitor	PAFAH1B3 FP inh	PAFAH2 inh	pPAFAH inh
Cc1ccc(/C=N/NC(=O)C(c2ccncc2)N2CCOCC2)cc1 (configuration not stated)	2	-10	-4	11	5	-1
CCc1ccc(-c2cc(C(=O)Nn3cnnc3)c3ccccc3n2)cc1	72*	-8	-5	5	-5	-4
COc1ccc(OCC(=O)NNC(=O)C(=O)N2CCCC2)cc1	4	-15	-3	6	-6	3
CCOC(=O)C1CCCN(S(=O)(=O)c2ccc(S(=O)(=O)N3CCCC3)cc2)C1 (configuration not stated)	-3	2	-3	7	15	-5
CC1SC(=S)N(c2ccc(N(C)C)cc2)C1=O (configuration not stated)	1	5	-12	10	-4	29*
Cc1c(C(=O)N/N=C/c2cccnc2)nnn1-c1nonc1N	4	5	-15	6	-3	-2
O=C(NCc1ccccc1F)c1ccc(S(=O)(=O)N2CCCCCC2)cc1	3	11	nt	4	6	-3
Cc1cccc2c(N=NC(=O)c3ccc(NS(=O)(=O)c4cccs4)cc3)c(O)[nH]c12	39*	-9	nt	24	21	28*
COC(=O)N/N=C/c1cc(N=Nc2ccccc2Cl)ccc1O	1	-6	-10	4	-17	0
COc1cc(-c2nnc(SCC(=O)NC3CCCC3)n2C)cc(OC)c1O	5	-5	2	10	-9	2
Cc1cccc(OCC(=O)Nc2ccc(N3CCCC3)cc2)c1C	5	-7	-1	6	11	30*
Cc1ccc(S(=O)(=O)N2[C@@H](c3ccc(C(C)C)cc3)C(C(=O)O)=C[C@H]2C(C)(C)C)cc1	28*	nt	nt	-3	5	13
Cn1c2ccsc2c2ncn(Cc3ccccc3F)c(=O)c21	6	nt	nt	10	4	-1
O=C(/C=C/c1ccccc1Cl)NC1CCCCC1	-2	-1	2	2	-5	-6
CN1C(=O)/C(=C/c2cccc(Cl)c2)Sc2ccc(C(=O)N3CCOCC3)cc21	6	1	2	-4	3	28*
Cc1cc(F)ccc1S(=O)(=O)N1CCCOC1CNC(=O)C(=O)NCCc1ccccc1 (configuration not stated)	27*	-10	-6	5	-19	11
Cn1cc(C(=O)c2cccc(Cl)c2Cl)cc1C(=O)O	1	-20	-4	2	4	4
COc1cc(/C=N/Nc2nc3c(c(=O)n(C)c(=O)n3C)n2Cc2ccccc2)ccc1OC(=O)c1ccco1	0	17	2	15	2	34*
CC(Sc1ccc(S(=O)(=O)N2CCN(C)CC2)cn1)C(=O)NC1(C#N)CCCCC1 (configuration not stated)	31*	nt	nt	3	6	nt
Cc1cc(NS(=O)(=O)c2ccccc2)ccc1NS(=O)(=O)c1ccccc1	28*	nt	nt	5	12	nt
O=C(CN1CCN(S(=O)(=O)c2ccc(Cl)cc2)CC1)Nc1ccc(F)cc1F	28*	6	-7	6	-2	1
COc1cc(F)c(S(=O)(=O)N2CCOc3ccccc32)cc1OC	0	-7	-6	-1	1	-2
